Hits are enriched below; roughly 3.6% of the tested compounds scored in any of these assays.
Sm TGR block – S. mansoni TGR enzyme inhibition; purified TGR, DTNB reduction, TNB absorbance 405 nm; Potency, µM (highest dose often 114 µM), for inactives: at the top dose activity change, negative = inhibition, usual class: inhibitors; 3% of 360,000 active; AID 485364; also: nearly all actives have a fitted effect of over 60% in size
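TGR 20 nM + NADPH 100 uM (dispensed conc.), cpd preinc 15 min RT; start with NADPH (500 uM addition) then DTNB (15 mM addition). Kinetic TNB absorbance, 405 nm filter. Four-parameter Hill fit across titration.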
FBPA Giardia inh – inhibitors of Giardia lamblia fructose-1,6-bisphosphate aldolase; Potency, µM (top dose mostly 59.6 µM), without a hit: at the highest dose activity, negative = inhibition, usual class: inhibitors; 0.71% of 290,000 active; AID 2451; purified Giardia FBPA; also: nearly all actives have a fitted effect of over 55% in size
Target sequence (A8B2U2 whole entry, looked up): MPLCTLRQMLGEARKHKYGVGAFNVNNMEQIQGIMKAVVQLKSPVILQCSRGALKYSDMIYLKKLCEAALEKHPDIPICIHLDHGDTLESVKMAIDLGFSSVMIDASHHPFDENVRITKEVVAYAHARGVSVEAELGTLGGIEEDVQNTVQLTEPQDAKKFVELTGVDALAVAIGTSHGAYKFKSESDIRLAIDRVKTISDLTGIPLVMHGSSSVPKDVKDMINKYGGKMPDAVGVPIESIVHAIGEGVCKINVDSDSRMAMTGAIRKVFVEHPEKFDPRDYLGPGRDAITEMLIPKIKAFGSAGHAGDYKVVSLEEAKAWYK
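Giardia FBPA (40 nM reagent) was preincubated 10 min at RT with compound (up to 57.5 uM final), then substrate plus GAPDH/TPI/NAD/arsenate coupling system with diaphorase/resazurin was added; resorufin fluorescence (525/598 nm) was read after 20 min.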
AmpC no deterg – inhibitors of E. coli AmpC beta-lactamase without detergent. AmpC nitrocefin hydrolysis, absorbance 480 nm, 0.0001% Triton. P00811. 0.52% of 330,000 active. Potency, µM (highest dose often 57.1 µM), for inactives: top-dose activity change, negative = inhibition, usual class: inhibitors;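 also: plate controls were no compound for no effect and no enzyme for full effect; nearly all actives have a fitted effect of over 20% in size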
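AmpC (5.3 nM in the dispensed reagent) in 20 mM phosphate pH 7.0 with 0.01% (detergent screen) or 0.0001% Triton X-100 was preincubated with compounds for 15 min at room temperature. Nitrocefin was then added from an 800 uM solution, and hydrolysis was followed at 480 nm.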
AmpC detergent – AmpC beta-lactamase inhibition with detergent present; 0.041% of 370,000 active; P00811; Potency, µM (top dose mostly 114 µM), inactives show at the top dose activity change, negative = inhibition, usual class: inhibitors; AmpC hydrolysis of nitrocefin, absorbance 480 nm, 0.01% Triton;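 also: 0% = no-compound wells and -100% = no-enzyme wells; nearly all actives have a fitted effect of over 25% in size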
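AmpC (5.3 nM in the dispensed reagent) in 20 mM phosphate pH 7.0 with 0.01% (detergent screen) or 0.0001% Triton X-100 was preincubated with compounds for 15 min at room temperature. Nitrocefin was then added from an 800 uM solution, and hydrolysis was followed at 480 nm.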
* = called active by the depositor; u = inconclusive; x = no result given; [ ] = dose if it differs, or a comment. Calls follow the shape of the dose curve; as a rule, active = well fitted curve in the direction sought with a large enough effect; inconclusive = small, poorly fitted or top-dose-only effect, or another doubt; inactive = no such curve, though single readings can be large; an effect the other way counts as inactive or inconclusive. Unless noted, % is scaled to controls: 0 for no effect and ±100 for the full control effect; potency is read from the fitted curve at half-maximal effect.

SMILES | Sm TGR block | FBPA Giardia inh | AmpC no deterg | AmpC detergent
CCNc1ccc2noc3c2c1C(=O)c1ccccc1-3 | 2% | -22% | 137% | 1%
COc1ncc2nc(-c3cccs3)c(=O)n(C)c2n1 | x | -1% | x | x
Cc1cc(C(=O)Nc2ccc(Cl)cc2)c(C)n1Cc1cccs1 | u | -7% | -52% | -4%
Cc1ccccc1OCc1nc2ccccc2c(=O)n1/N=C/c1ccco1 | 40µM* | 3% | -14% | 2%
CC(=O)N(CCC(Cc1ccccc1)c1ccco1)Cc1ccco1 (stereo not given) | 22µM* | 3% | 43% | -2%
COc1cc2c(cc1OC)C1=C(C#N)CCC(=NC(=O)c3ccco3)N1CC2 | x | -4% | -15% | -2%
COc1ccc(/C=C(\NC(=O)c2ccco2)C(=O)NCc2ccco2)cc1 | 1% | 0% | -23% | 0%
O=C1c2ccccc2C(=O)N1/N=C/c1ccc(O)c(O)c1O | 50µM* | 7.9µM* | -50% | -1%
COC(=O)c1cccc(Nc2c(-c3ccc(SC)cc3)nc3nc[nH]n23)c1 | 0% | x | x | 4%
Cc1occc1-c1nnc(SCC(=O)c2ccccc2)n1CC1CCCO1 (stereo not given) | 28µM* | -4% | 95% | -17%
O=[N+]([O-])c1ccc2c(c1)nc1n2CCSC1 | 29% | 1% | -4% | -1%
O=c1oc2ccccc2cc1-c1nc2c(s1)CCc1ccccc1-2 | u | 7.9µM* | u | -16%
OCCN1CCN(C(=S)c2ccc(Cl)c(Cl)c2)CC1 | 1% | 13µM* | 6% | 5%
CCN(c1ccccc1)S(=O)(=O)c1ccc(Cl)c(NC(=O)COC(=O)c2cc(O)c3ccccc3c2O)c1 | 3.5µM* | 5µM* | 4µM* | -3%
COc1cccc(C(=O)NC(=S)Nc2ccccc2N2CCOCC2)c1 | 2% | x | -2% | 4%
O=C(CN1CCN(CCN2C(=O)c3cccc4cccc(c34)C2=O)CC1)c1ccc(F)cc1 | u | -17% | 94% | -2%
O=S(=O)(Nc1ccccc1O)c1cccc2cccnc12 | -1% | -25% | -33% | -3%
O=C(/C=C/c1ccc([N+](=O)[O-])cc1)/C=C/c1ccco1 | 4.5µM* | -6% | 20µM* | -11%
CC1=CC(C)(C)Nc2ccc(Cc3ccc4c(c3)C(C)=CC(C)(C)N4)cc21 | 4µM* | u | -29% | 13%
CC(=O)c1ccccc1OCCCN1CCCCC1 | 32µM* | -29% | 2% | -2%
CCCn1c(SCC(=O)N2CCCc3ccccc32)nc2c1c(=O)n(C)c(=O)n2C | -16% | -3% | 16% | 35µM*
CC1(OC(=O)CCc2ccccc2)C(=O)C=C2C=C(c3ccc(C#N)cc3)OC=C2C1=O (stereo not given) | x | -10% | x | x
O=[N+]([O-])c1cccc(S(=O)(=O)NCc2ccncc2)c1 | -8% | 7% | 32% | -8%
O=C(NCC(O)c1ccccc1)c1cccs1 (stereo not given) | 13% | 17% | -10% | -18%
CCOC(=O)C1=C(CN2CCN(c3cccc(OC)c3)CC2)NC(=O)NC1c1ccc(OC)cc1 (stereo not given) | -3% | x | x | 13%
SMILES | Sm TGR block | FBPA Giardia inh | AmpC no deterg | AmpC detergent
O=C(C1CCN(C2CC(=O)N(c3ccc(Cl)cc3)C2=O)CC1)N1CCOCC1 (stereo not given) | 14µM* | 0% | -12% | -15%
Cc1ccc(-n2c(SCC(=O)Nc3ccc(Cl)cc3)nc(O)cc2=O)cc1 | -11% | 11% | 7.1µM* | -5%
Cc1cc(C)c(NC(=O)/C(=C/c2ccco2)c2ccccc2)c(C)c1 | 25µM* | -1% | -22% | -8%
O=C(CN1C(=O)NC2(CCCC2)C1=O)Nc1cc(C(F)(F)F)ccc1N1CCCCC1 | -9% | x | 35µM* | u
COc1ccc(OCCC(=O)Nc2cc(C)on2)cc1 | 40µM* | 0% | -5% | 2%
CCOC(=O)c1sc(=S)n(-c2ccccc2)c1C | -5% | 5% | -16% | 2%
Cc1ccccc1NC(=O)CSc1nnc(-c2ccco2)c(-c2ccco2)n1 | 3.5µM* | 1.8µM* | -34% | -7%
COc1ccc(Br)cc1[C@@H]1Nc2ccc(C(=O)O)cc2[C@@H]2C=CC[C@@H]21 | -20% | x | x | -10%
COc1ccc(N(CC(=O)N2CCN(c3ccc(Cl)cc3)CC2)S(=O)(=O)c2c(C)n[nH]c2C)cc1 | -2% | -3% | 176% | 4%
Cc1ccc(/C=C/C(=O)Oc2ccc(C#N)cc2)o1 | 50µM* | -8% | -24% | -3%
NC(=O)c1c(NC(=O)CN2CCCC2)sc2c1CCCC2 | 0% | 3% | 46% | -15%
CCOc1ccccc1C1N=C(c2ccc(OC)cc2)CC(c2ccccc2O)N1 (stereo not given) | -11% | 1% | 32µM* | 7%
CC(=C1C(=O)c2ccccc2C1=O)N1CCC(C(N)=O)(N2CCCCC2)CC1 | 32µM* | -29% | -10% | u
O=C1C[C@@H](c2ccc(O)c(O)c2)Oc2c1ccc(O[C@@H]1O[C@H](CO)[C@@H](O)[C@H](O)[C@H]1O)c2O | x | -6% | x | x
CCc1ccc2occ(CC(=O)Nc3c(C(=O)c4ccccc4)oc4ccccc34)c2c1 | -9% | x | x | -6%
Cc1ccccc1-c1nc(CS(=O)(=O)CC(=O)Nc2cccc(C(F)(F)F)c2)c(C)o1 | u | x | x | -10%
Cc1nc2ccccc2c(=O)n1NC(=O)c1ccc([N+](=O)[O-])cc1 | 5% | 5% | -22% | 3%
C/C=C/C=C\C(=O)Nc1cccc(C2=NOC3(C2)C[C@H](C(N)=O)N(C(=O)/C=C/C)C3)c1 (stereo not given in full) | 2.8µM* | -3% | 39% | -4%
CCOc1ccc(NC(=O)c2cnc(N3CCCC3)nc2C)cc1 | -2% | x | x | -6%
O=C1NCC(COCc2ccco2)O1 (stereo not given) | 45µM* | -2% | -6% | -13%
CCOc1ccc(NC(=O)CC2C(=O)N(c3ccccc3)C(=O)N2C2CCCC2)cc1 (stereo not given) | 50µM* | x | x | 25%
Cc1ccc(N(C)S(=O)(=O)c2nnc(NC(=O)c3ccco3)s2)cc1 | u | -7% | -32% | -1%
CC(C)(C)n1nc2c(c1NC(=O)Cc1ccccc1)CS(=O)(=O)C2 | 8% | 7% | 1% | u
O=C1C(Cl)=C(Nc2ccc(O)cc2)C(=O)c2ccccc21 | 2.2µM* | u | -21% | 6%
COc1ccc(-c2cc(OC(=O)c3cccc(C)c3)c3c(C)oc(C)c3c(=O)c2)cc1 | 13µM* | x | x | 5%
O=C(NC(=S)NCc1cccnc1)c1ccccc1 | -9% | 1% | -18% | 1%
O=C1c2ccccc2/C(=C\C#Cc2ccccn2)N1c1ccccc1 | x | x | 27% | x
CNS(=O)(=O)c1cn(CC(=O)Nc2ccc(F)cc2F)cc1S(=O)(=O)NC | -7% | x | x | -8%
